Measurements: PubChem BioAssay (NCI)
This is part of a sample that, as a whole, favours compounds with a hit. Of some 83,000 tested, about 20% had one in any assay.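 Cell lines were cultured in 96-well plates, exposed to a single compound concentration, and assessed for percent growth 48 hours later.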 A number with no mark means an inactive call. Active and inactive are the calls of the source. How the source made its calls: active means growth percent below 10; inactive means the rest.

Key:
Assay in all cases: NCI-60 one-dose screen, 48 h (100 = growth as untreated, 0 = no growth, -100 = all killed)
Conditions in all cases: 10 µM
NCI-H23 lung = system: NCI-H23 lung
NCI-H226 lung = system: NCI-H226 lung
NCI-H322M lung = system: NCI-H322M lung
HOP-62 NSCLC = system: HOP-62 NSCLC
NCI-H460 lung = system: NCI-H460 lung
HOP-92 NSCLC = system: HOP-92 NSCLC
NCI-H522 lung = system: NCI-H522 lung
A549/ATCC NSCLC = system: A549/ATCC NSCLC
786-0 renal = system: 786-0 renal
COLO 205 colon = system: COLO 205 colon
DU-145 prostate = system: DU-145 prostate
MALME-3M melanoma = system: MALME-3M melanoma
MDA-MB-231 breast = system: MDA-MB-231 breast
RXF 393 renal = system: RXF 393 renal
SF-268 CNS = system: SF-268 CNS
SF-295 CNS = system: SF-295 CNS
SF-539 CNS = system: SF-539 CNS
UACC-257 melanoma = system: UACC-257 melanoma
M14 melanoma = system: M14 melanoma
K-562 leukemia = system: K-562 leukemia

SMILES	growth (NCI-H23 lung)	growth (NCI-H226 lung)	growth (NCI-H322M lung)	growth (HOP-62 NSCLC)	growth (NCI-H460 lung)	growth (HOP-92 NSCLC)	growth (NCI-H522 lung)	growth (A549/ATCC NSCLC)	growth (786-0 renal)	growth (COLO 205 colon)	growth (DU-145 prostate)	growth (MALME-3M melanoma)	growth (MDA-MB-231 breast)	growth (RXF 393 renal)	growth (SF-268 CNS)	growth (SF-295 CNS)	growth (SF-539 CNS)	growth (UACC-257 melanoma)	growth (M14 melanoma)	growth (K-562 leukemia)
CC(C)NC(=O)c1cc(-c2ccc(NC(=O)Nc3ccc(N4CCN(C)CC4)c(C(F)(F)F)c3)cc2)nc2cccnc12	-84.6% (active)	-69.1% (active)	-90.6% (active)	-88.4% (active)	-61.7% (active)	-74.8% (active)	-90.8% (active)	-78.9% (active)	-93.8% (active)	-81.1% (active)	-88.7% (active)	-96.3% (active)	-91.6% (active)	-89.8% (active)	-42.9% (active)	-96.5% (active)	-100% (active)	-88.6% (active)	-86.6% (active)	–
O=C(COc1ccc(NC(=O)Nc2ccc(Cl)cc2)cc1)N=Nc1c(O)[nH]c2ccc([N+](=O)[O-])cc12	21.4%	22.4%	53.3%	35.7%	17.5%	-36.2% (active)	8.06% (active)	105%	53.6%	23%	60.3%	12.1%	-44.7% (active)	73.1%	19.5%	87.3%	16.5%	74.9%	21.2%	–
O=C(Cn1cc(CSc2nnc3oc4ccccc4n23)nn1)Nc1cccc(Cl)c1	60.2%	65%	84.1%	72.9%	91.1%	52.1%	47.6%	62.9%	93.3%	97.8%	85.6%	72.8%	63.4%	76.8%	71.8%	66.8%	70.6%	71%	87.8%	–
CCN(CC)CCOc1ccc(C(=C(C)c2ccccc2)c2ccc(OCCN(CC)CC)cc2)cc1	19.9%	71%	31.1%	-44.3% (active)	4.41% (active)	-21.3% (active)	3.11% (active)	15.2%	-51.6% (active)	-88.2% (active)	41.4%	-100% (active)	-60.4% (active)	-74.5% (active)	11.6%	-63.6% (active)	-98.1% (active)	-83.4% (active)	-53.5% (active)	–
N[C@@H](CSSC[C@H](N)C(=O)Nc1ccc(OCC2CCCC2)cc1)C(=O)Nc1ccc(OCC2CCCC2)cc1	-92.9% (active)	-72.5% (active)	-99.5% (active)	-90.7% (active)	-77.1% (active)	-72.8% (active)	-93.2% (active)	-90.7% (active)	-59.9% (active)	-92.5% (active)	-88.4% (active)	-63.7% (active)	-97.4% (active)	-94.1% (active)	-73.1% (active)	-90.4% (active)	-99.7% (active)	-96.1% (active)	-74.5% (active)	–
CC1(C)CC[C@]2(C(=O)Nc3ccccc3)CC[C@]3(C)C(=CC[C@@H]4[C@@]5(C)CC[C@H](N)C(C)(C)[C@@H]5CC[C@]43C)[C@H]2C1	68.8%	88.3%	105%	103%	-30.2% (active)	70.2%	82.9%	74.4%	65.3%	-36.4% (active)	26.6%	83.7%	71.7%	59.8%	119%	52.7%	87.8%	103%	82.4%	–
Cc1ccc(NC(=O)NCn2c(=O)[nH]c3ccccc3c2=O)cc1	53.2%	22.5%	89.1%	44.8%	64.7%	30.7%	73.7%	81.1%	50.7%	115%	89%	79.3%	40.7%	30.3%	64.3%	95%	58.2%	94.5%	79.2%	–
COc1ccc2[nH]c(O)c(N=NC(=O)COc3ccc(NC(=O)Nc4ccc(Cl)cc4)cc3)c2c1	-40.4% (active)	-38.5% (active)	67.8%	-41.1% (active)	-48.6% (active)	-32.5% (active)	26.7%	29.4%	21.4%	-1.56% (active)	18.5%	-14.4% (active)	-69.9% (active)	44.1%	-10.3% (active)	14%	-39% (active)	51.8%	-27.2% (active)	–
COc1ccccc1NCc1ccc(CO)n1-c1ccc(C)cc1	94.3%	81.3%	100%	88.1%	111%	80.5%	93.7%	100%	104%	120%	111%	98.4%	91.2%	107%	94.7%	100%	94.7%	109%	101%	–
C#Cc1ccc(S(=O)(=O)Nc2cccc(-c3csc(NC(C)=O)n3)c2)cc1	65.2%	71.8%	98.9%	84.6%	76.7%	42.5%	56.4%	62.8%	88.2%	88.3%	82.6%	78.7%	84.5%	88.4%	87.3%	66.1%	90.3%	80%	92.4%	–
CN1CCN(c2ccc(Nc3nc(NCCCNC(=O)c4ccc(Cl)cc4)c4sccc4n3)cc2)CC1	81.9%	79.3%	91.3%	91.9%	88.9%	34.1%	103%	87.8%	-4.27% (active)	92.5%	84.2%	72.6%	61.1%	37.6%	77%	98%	18.7%	71.9%	68.6%	–
Cc1ccc(-c2nc3ccc(C(=O)N=Nc4c(O)[nH]c5ccc(Cl)cc45)cc3[nH]2)cc1	-83.8% (active)	-17.6% (active)	3.76% (active)	-73.7% (active)	4.47% (active)	-35.8% (active)	-81.3% (active)	28%	-42.9% (active)	3.66% (active)	6.16% (active)	-28.7% (active)	-73% (active)	-68% (active)	-33.4% (active)	10.1%	33.2%	81.7%	6.09% (active)	–
C=C(C)[C@@H]1CC[C@]2(C)[C@H](CC=C3[C@@H]4CC(C)(C)CC[C@]4(C(=O)N4CCOCC4)CC[C@]32C)[C@@]1(C)CCCN	-82.2% (active)	-80.5% (active)	-98.9% (active)	-90.6% (active)	-77.5% (active)	-77.1% (active)	-91.6% (active)	-84.1% (active)	-79.3% (active)	-92.8% (active)	-93.1% (active)	-93.8% (active)	-91.4% (active)	-90.9% (active)	-76% (active)	-87.4% (active)	-98.6% (active)	-92.4% (active)	-80% (active)	–
CCCCCCCCCCCCCCCCCCCC(=O)NCCc1c[nH]c2ccc(OC(=O)CCCC(=O)OCCOOCCOOCCOOCCOOCCOOCCOOCCOOCCOOCCOOCCOOCCOOCCOC)cc12	59.7%	52.9%	109%	120%	–	74.7%	-82.9% (active)	42.3%	83.9%	117%	39.8%	102%	44.5%	91.3%	16.7%	13.3%	-32.9% (active)	92.5%	56.4%	2.22% (active)
O=C(Nc1ccncc1)c1ccc(-n2c(=O)[nH]c3ccccc3c2=O)cc1	80.1%	87.4%	97.6%	99%	110%	77.1%	84.9%	106%	94.2%	102%	100%	96.3%	98.2%	88.9%	110%	95.6%	98.8%	109%	97.4%	–
CC1(C)CC[C@]2(C(=O)O)CC[C@]3(C)C(=CC[C@@H]4[C@@]5(C)C/C(=C/c6ccncc6)[C@H](O)C(C)(C)[C@@H]5CC[C@]43C)[C@@H]2C1	37.6%	38.2%	34%	42.1%	34%	4.52% (active)	42.1%	19.9%	48.4%	37.2%	57.9%	73.1%	34.1%	24.2%	46.9%	20.1%	27.8%	64.3%	61.6%	–
